These results are taken from PubChem BioAssay (Tox21).

A short description of assay [1]: qHTS assay to identify aromatase inhibitors - cell viability counter screen (AID 743084).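 Further: cells stimulated with testosterone during compound exposure; nearly all actives have a fitted effect of over 55% in size.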 For orientation: Quantitative high-throughput screening tests each substance at several concentrations.
Assay [2] deals with Aryl hydrocarbon receptor (Homo sapiens) (UniProt P35869). As to the kind of experiment: qHTS assay to identify small molecule that activate the aryl hydrocarbon receptor (AhR) signaling pathway (AID 743085). Further: nearly all actives have a fitted effect of over 15% in size. Further: potency means the concentration at half of the fitted maximal effect.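 On activation: HG2L7.5c1 human HepG2 liver cells with stably integrated DRE-driven firefly reporter; series mostly up to about 70 µM.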 An outline of the steps: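 Stably transfected human liver carcinoma cells (HG2L7.5c1; 20 DRE-firefly luciferase) were incubated 5 h, dosed, and kept 24 h at 37C. Agonism was scored from increased luciferase luminescence.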
Aryl hydrocarbon receptor (Homo sapiens), sequence (P35869 whole entry, looked up): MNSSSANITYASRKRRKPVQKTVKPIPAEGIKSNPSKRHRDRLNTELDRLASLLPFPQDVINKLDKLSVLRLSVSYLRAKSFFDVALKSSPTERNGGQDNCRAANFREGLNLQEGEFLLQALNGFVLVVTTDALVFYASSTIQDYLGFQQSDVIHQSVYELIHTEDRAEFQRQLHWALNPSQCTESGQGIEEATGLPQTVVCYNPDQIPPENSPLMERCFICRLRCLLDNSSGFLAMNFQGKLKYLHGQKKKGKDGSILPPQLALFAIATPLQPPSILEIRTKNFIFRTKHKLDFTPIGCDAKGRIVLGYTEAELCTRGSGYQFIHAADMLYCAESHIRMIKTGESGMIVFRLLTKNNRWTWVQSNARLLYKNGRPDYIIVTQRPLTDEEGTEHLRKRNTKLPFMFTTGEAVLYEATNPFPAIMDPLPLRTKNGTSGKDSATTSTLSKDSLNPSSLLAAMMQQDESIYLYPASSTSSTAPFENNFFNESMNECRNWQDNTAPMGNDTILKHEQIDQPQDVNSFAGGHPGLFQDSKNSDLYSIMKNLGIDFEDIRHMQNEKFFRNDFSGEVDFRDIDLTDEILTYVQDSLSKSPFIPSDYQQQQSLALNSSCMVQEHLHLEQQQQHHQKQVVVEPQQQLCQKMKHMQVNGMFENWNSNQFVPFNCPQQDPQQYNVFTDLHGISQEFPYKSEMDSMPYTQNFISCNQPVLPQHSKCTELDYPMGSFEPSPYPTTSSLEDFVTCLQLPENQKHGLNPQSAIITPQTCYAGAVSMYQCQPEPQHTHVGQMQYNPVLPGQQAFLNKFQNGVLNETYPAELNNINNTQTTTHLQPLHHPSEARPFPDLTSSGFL

Assay [3] can be described thus: qHTS assay to identify small molecule that activate the aryl hydrocarbon receptor (AhR) signaling pathway - cell viability counter screen (AID 743086).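 Further: HepG2 liver cells carrying the AhR DRE luciferase reporter; series mostly up to about 70 µM; nearly all actives have a fitted effect of over 45% in size.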 In short, it runs like this:
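HepG2-AhR-luc (HG2L7.5c1) cells, 4000/well, treated 24 h at 37 C with compound; viability measured as CellTiter-Fluor fluorescence after 30 min in the same wells as the luciferase read.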

The target of assay [4] is Peroxisome proliferator-activated receptor gamma (Homo sapiens) (UniProt P37231). As to the kind of experiment: qHTS assay to identify small molecule agonists of the peroxisome proliferator-activated receptor gamma (PPARg) signaling pathway (AID 743094; active means well fitted activation curve with a large enough effect in the signal ratio in the repeat runs, not every such curve was filed as active; the % refers to the signal ratio). In short, it runs like this: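 Following 5 h plating at 37C, PPARg-bla HEK293H cells receive compound or DMSO for 17 h; fluorescence intensity is recorded after LiveBLAzer B/G loading for 1 h at room temperature.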
Peroxisome proliferator-activated receptor gamma (Homo sapiens), sequence (P37231 whole entry, looked up): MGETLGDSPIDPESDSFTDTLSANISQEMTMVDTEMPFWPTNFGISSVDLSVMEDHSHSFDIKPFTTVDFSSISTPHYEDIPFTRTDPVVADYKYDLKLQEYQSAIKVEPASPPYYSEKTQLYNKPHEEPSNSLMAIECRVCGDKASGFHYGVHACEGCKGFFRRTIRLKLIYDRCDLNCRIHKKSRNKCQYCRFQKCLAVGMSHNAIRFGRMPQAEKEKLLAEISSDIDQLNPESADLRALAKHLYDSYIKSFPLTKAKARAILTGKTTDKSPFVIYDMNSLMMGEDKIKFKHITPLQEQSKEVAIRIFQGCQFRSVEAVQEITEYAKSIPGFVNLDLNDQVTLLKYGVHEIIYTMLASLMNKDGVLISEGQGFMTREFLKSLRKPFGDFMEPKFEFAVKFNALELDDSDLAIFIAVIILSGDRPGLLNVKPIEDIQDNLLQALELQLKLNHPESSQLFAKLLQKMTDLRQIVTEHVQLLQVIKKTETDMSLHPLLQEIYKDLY

Assay [5] is described as follows: qHTS assay to identify small molecule antagonists of the peroxisome proliferator-activated receptor gamma (PPARg) signaling pathway - cell viability counter screen (AID 743194). Further: nearly all actives have a fitted effect of over 55% in size. An outline of the steps:
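Cytotoxicity counter screen in PPARg-bla HEK293H cells, same wells as reporter assay. Compounds plus 50 nM rosiglitazone (final) for 17 h at 37 C, then viability read by CellTiter-Glo luminescence.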

Assay [6] can be described thus: qHTS assay for small molecule agonists of the antioxidant response element (ARE) signaling pathway - cell viability counter screen (AID 743203; calls by dose curve; further: nearly all actives have a fitted effect of over 55% in size). In short, it runs like this:
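Compounds in DMSO were pinned onto ARE-bla HepG2 cells plated 5 hrs earlier at 2,000 cells/well. Sixteen hours later at 37C/5% CO2, CellTiter-Glo was added and luminescence measured after 30 min at room temperature.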

A short description of assay [7]: qHTS assay for small molecule activators of the heat shock response signaling pathway - cell viability counter screen (AID 743209). Further: nearly all actives have a fitted effect of over 50% in size. An outline of the steps: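 Counter screen for cytotoxicity in HeLa HSE-bla reporter cells. Treatment was 5 h at 37 C; viability was detected by luminescent ATP assay (CellTiter-Glo) in the same wells as the beta-lactamase read.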
Assay [8] in a line: qHTS assay to identify small molecule agonists of the peroxisome proliferator-activated receptor delta (PPARd) signaling pathway - cell viability counter screen (AID 743211). Further: nearly all actives have a fitted effect of over 55% in size. In short, it runs like this:
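In the same wells used for beta-lactamase reporter measurement, cytotoxicity is scored by CellTiter-Glo. HEK293H PPARd-bla cells receive compound for 17 h at 37C following a 5 h settling period.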

In assay [9] the target is Peroxisome proliferator-activated receptor delta (Homo sapiens) (UniProt Q03181). As to the kind of experiment: qHTS assay to identify small molecule agonists of the peroxisome proliferator-activated receptor delta (PPARd) signaling pathway (AID 743212; calls by dose curve). An outline of the steps:
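Quantitative high-throughput agonist screen in a HEK293H beta-lactamase reporter line under UAS control. Compounds in DMSO, at 37 C. Fluorescence read after 2 h with FRET substrate at room temperature.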

Assay [10] in a line: qHTS assay to identify small molecule antagonists of the peroxisome proliferator-activated receptor delta (PPARd) signaling pathway - cell viability counter screen (AID 743213). Further: nearly all actives have a fitted effect of over 50% in size. An outline of the steps:
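HEK293H PPARd UAS-bla cells, 5 h pre-incubation, compound + L165041 300 nM final, 17 h 37 C; B/G FRET substrate 2 h RT; then CellTiter-Glo 30 min RT, luminescence.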

The target of assay [11] is Peroxisome proliferator-activated receptor delta (Homo sapiens) (UniProt Q03181). As to the kind of experiment: qHTS assay to identify small molecule antagonists of the peroxisome proliferator-activated receptor delta (PPARd) signaling pathway (AID 743215; active means well fitted inhibition curve with a large enough effect in the signal ratio in the repeat runs, not every such curve was filed as active; the % refers to the signal ratio;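 further: cells stimulated with agonist L165041 at 300 nM final during compound exposure; series mostly up to about 62 µM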). In short, it runs like this: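 With L165041 present at 300 nM final, compounds were incubated 17 h at 37 C on PPARd UAS-bla HEK293H cells. A FRET-based beta-lactamase substrate was then applied for 2 h at room temperature and fluorescence intensity recorded.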
Peroxisome proliferator-activated receptor delta (Homo sapiens), sequence (Q03181 whole entry, looked up): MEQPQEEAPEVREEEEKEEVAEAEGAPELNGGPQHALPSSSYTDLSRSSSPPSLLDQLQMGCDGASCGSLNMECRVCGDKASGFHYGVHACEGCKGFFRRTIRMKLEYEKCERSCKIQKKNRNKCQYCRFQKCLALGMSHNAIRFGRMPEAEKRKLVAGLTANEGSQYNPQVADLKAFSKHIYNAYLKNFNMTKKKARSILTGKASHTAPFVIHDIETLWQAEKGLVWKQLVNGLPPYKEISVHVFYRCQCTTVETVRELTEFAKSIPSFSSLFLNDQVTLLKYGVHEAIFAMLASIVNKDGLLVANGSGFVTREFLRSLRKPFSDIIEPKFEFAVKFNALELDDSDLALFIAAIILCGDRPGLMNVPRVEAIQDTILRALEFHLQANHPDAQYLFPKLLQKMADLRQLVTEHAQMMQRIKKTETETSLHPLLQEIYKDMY

Assay [12] in a line: qHTS assay to identify small molecule agonists of the farnesoid-X-receptor (FXR) signaling pathway - cell viability counter screen (AID 743218). Further: nearly all actives have a fitted effect of over 45% in size. In short, it runs like this:
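After 16 h at 37 C with test compounds, FXR-bla HEK 293T cells were given LiveBLAzer B/G substrate for 2 h at RT and then CellTiter-Glo; luminescence was taken after 30 min.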

Assay [13] addresses Bile acid receptor (Homo sapiens) (UniProt Q96RI1). As to the kind of experiment: qHTS assay to identify small molecule agonists of the farnesoid-X-receptor (FXR) signaling pathway (AID 743220; active means well fitted activation curve with a large enough effect in the signal ratio in the repeat runs, not every such curve was filed as active; the % refers to the signal ratio). In short, it runs like this:
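Beta-lactamase reporter under UAS control in GeneBLAzer FXR HEK 293T cells (5000/well) measured with LiveBLAzer FRET substrate after 2 h at room temperature. Compound exposure lasted 16 h at 37C.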

Assay [14] in a line: qHTS assay to identify small molecule antagonists of the farnesoid-X-receptor (FXR) signaling pathway - cell viability counter screen (AID 743221; active means well fitted cell-killing curve with a large enough effect in the repeat runs, not every such curve was filed as active; further: nearly all actives have a fitted effect of over 50% in size). An outline of the steps:
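Here viability was scored by luminescence after CellTiter-Glo addition to wells already read for beta-lactamase. Prior treatment: compound plus CDCA (50 uM final), 16 h, 37 C, HEK 293T FXR-bla cells.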

Assay [15] can be described thus: qHTS assay for small molecule agonists of the antioxidant response element (ARE) signaling pathway (AID 743202; active means well fitted activation curve with a large enough effect in the signal ratio in the repeat runs, not every such curve was filed as active; the % refers to the signal ratio; further: potency means the concentration at half of the fitted maximal effect). An outline of the steps: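 Agonist mode reporter screen: HepG2 cells with ARE-controlled beta-lactamase are incubated with test compounds for 16 h at 37 C, and beta-lactamase activity is measured as fluorescence of cleaved B/G FRET substrate.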
Assay [16] in a line: qHTS assay for small molecule activators of the heat shock response signaling pathway (AID 743210; active means well fitted activation curve with a large enough effect in the signal ratio in the repeat runs, with a control signal flat, not every such curve was filed as active; the % refers to the signal ratio;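 further: HeLa cells with beta-lactamase reporter driven by heat shock elements; series mostly up to about 63 µM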). An outline of the steps: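 Quantitative high-throughput format using an engineered HeLa line in which heat shock response elements drive beta-lactamase; after 5 h with compound, cells received a B/G FRET substrate and fluorescence was read.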
For assay [17], the target named is Vitamin D3 receptor (Homo sapiens) (UniProt P11473). In words: qHTS assay to identify small molecule agonists of the vitamin D receptor (VDR) signaling pathway (AID 743222; calls by dose curve). An outline of the steps:
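VDR-bla cells were seeded, left 4 h, treated with compounds in DMSO for 16 h, incubated 2 h at RT with B/G FRET substrate, and read for fluorescence.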

The target in assay [18] is Peroxisome proliferator-activated receptor gamma (Homo sapiens) (UniProt P37231). In words: qHTS assay to identify small molecule antagonists of the peroxisome proliferator-activated receptor gamma (PPARg) signaling pathway (AID 743191; calls by dose curve; further: series mostly up to about 63 µM; nearly all actives have a fitted effect of over 30% in size). In short, it runs like this: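 GeneBLAzer PPARg UAS-bla HEK293H cells, 5 h post-plating, exposed to compounds 17 h at 37C. LiveBLAzer B/G FRET substrate added for 1 h at room temperature; beta-lactamase reporter read by fluorescence intensity.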

Assay [19] addresses Bile acid receptor (Homo sapiens) (UniProt Q96RI1). As to the kind of experiment: qHTS assay to identify small molecule antagonists of the farnesoid-X-receptor (FXR) signaling pathway (AID 743217; active means well fitted inhibition curve with a large enough effect in the signal ratio in the repeat runs, not every such curve was filed as active; the % refers to the signal ratio). In short, it runs like this:
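In this cell-based antagonist screen, inhibition of CDCA-driven (50 uM final) UAS-beta-lactamase expression in HEK 293T cells was measured by FRET fluorescence following 16 h compound exposure at 37 °C.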

Records with an inconclusive call do not appear. A number with no mark means an inactive call. Activity calls are given as the source filed them. Unless noted, the call rests on the fitted dose curve; in most records, active means well fitted curve in the direction sought with a large enough effect in the repeat runs; inconclusive means weak or mixed curves; inactive means no such curve, though single readings can be large; an effect the other way counts as inactive or inconclusive.

Bile acid receptor (Homo sapiens), sequence (Q96RI1 whole entry, looked up): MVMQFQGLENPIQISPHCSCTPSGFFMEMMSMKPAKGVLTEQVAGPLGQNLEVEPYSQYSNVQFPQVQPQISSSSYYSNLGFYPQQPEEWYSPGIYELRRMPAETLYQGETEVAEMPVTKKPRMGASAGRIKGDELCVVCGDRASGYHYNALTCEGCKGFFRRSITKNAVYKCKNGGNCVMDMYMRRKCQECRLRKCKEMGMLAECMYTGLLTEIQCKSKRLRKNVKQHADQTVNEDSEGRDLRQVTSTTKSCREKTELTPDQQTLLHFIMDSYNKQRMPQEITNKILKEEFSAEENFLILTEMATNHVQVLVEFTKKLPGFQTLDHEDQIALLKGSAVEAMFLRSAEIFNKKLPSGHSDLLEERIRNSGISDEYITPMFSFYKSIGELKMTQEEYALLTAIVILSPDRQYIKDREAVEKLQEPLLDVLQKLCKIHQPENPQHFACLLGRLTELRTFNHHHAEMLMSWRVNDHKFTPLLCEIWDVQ
Vitamin D3 receptor (Homo sapiens), sequence (P11473 whole entry, looked up): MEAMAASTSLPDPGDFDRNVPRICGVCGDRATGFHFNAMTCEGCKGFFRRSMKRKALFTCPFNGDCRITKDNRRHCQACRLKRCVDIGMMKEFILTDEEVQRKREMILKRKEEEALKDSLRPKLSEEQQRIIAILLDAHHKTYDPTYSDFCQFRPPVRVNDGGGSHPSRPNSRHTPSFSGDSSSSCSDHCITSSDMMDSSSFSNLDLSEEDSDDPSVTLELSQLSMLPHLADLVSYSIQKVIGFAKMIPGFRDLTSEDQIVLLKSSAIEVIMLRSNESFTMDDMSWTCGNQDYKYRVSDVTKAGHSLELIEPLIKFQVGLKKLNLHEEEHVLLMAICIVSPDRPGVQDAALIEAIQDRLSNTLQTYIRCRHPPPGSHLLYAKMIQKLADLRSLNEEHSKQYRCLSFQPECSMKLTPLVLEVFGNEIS

For the molecule `NC(=O)c1ncn([C@@H]2O[C@H](CO)[C@@H](O)[C@H]2O)c1O`, the Potency result in assay [1], in assay [2], in [3], in assay [5], in assay [8] and in assay [10] was “inactive” throughout. Further, in [14], the Potency entry was “inactive”. The molecule was classed as inactive in assay [4], in [6], in assay [7], in assay [9], in assay [11] and in assay [12]. Moreover, in assay [13], the outcome was inactive.
For the molecule `[O-][N+](=Nc1ccccc1)c1ccccc1`, the Potency result in assay [1], in [3], in assay [5], in assay [8], in assay [10] and in assay [14] was “inactive” each time. The Potency was 30.6 µM (active) in assay [2] and 6.86 µM (active) in assay [15]. Besides, the molecule was called inactive in assay [4], in assay [6], in assay [7] and in assay [12].
Turning to `CCCCCN(CCCCC)C(=O)C(CCC(=O)O)NC(=O)c1ccc(Cl)c(Cl)c1` (centres undefined), the Potency result in [1], in assay [2], in assay [3], in assay [5], in assay [8] and in assay [10] was “inactive” each time. For the same molecule, the Potency entry in assay [14] was “inactive”. For the same molecule, the result in [4], in [6], in [7], in assay [11] and in assay [12] was inactive.
Take `COc1ccc(NC(C)=O)cc1`: the Potency result in assay [1], in [2], in assay [3], in assay [5], in [15] and in assay [8] was “inactive” in each case. Also, the Potency entry in [10] and in assay [14] was “inactive” throughout. For the same molecule, the molecule was called inactive in [4], in assay [6], in [7], in assay [16], in assay [9] and in assay [11]. Further, the result in [17] was inactive.
`NC(CS)C(=O)O` (centres undefined): the Potency result in assay [1], in assay [2], in assay [3], in assay [8] and in assay [14] was “inactive” in each case. Moreover, the outcome in [4], in assay [18], in [6], in [7], in assay [16] and in assay [9] was inactive. The outcome in assay [11], in assay [12] and in assay [17] was inactive.
`O=C1OC(=O)c2cc([N+](=O)[O-])ccc21`: the Potency entry in [1], in assay [2], in [3], in assay [8], in [10] and in assay [14] was “inactive” in each case. The outcome in assay [4], in assay [18], in assay [6], in assay [7], in [9] and in assay [11] was inactive. Moreover, the outcome in assay [12] and in [17] was inactive.
With `NS(=O)(=O)c1cc(C2(O)NC(=O)c3ccccc32)ccc1Cl` (centres undefined), the Potency result in assay [1], in assay [2], in assay [3], in [5], in [15] and in assay [8] was “inactive” in each case. The Potency result in assay [10] and in assay [14] was “inactive” in each case. For the same molecule, the call in assay [4], in [6], in assay [7], in assay [16], in assay [11] and in assay [19] was inactive. In addition, the outcome in assay [13] and in [17] was inactive.
In the case of `CCCCCCOC(=O)CC(CC(=O)OCCCCCC)(OC(=O)CCC)C(=O)OCCCCCC`, the Potency result in assay [1], in [2], in [3], in [5], in assay [15] and in assay [8] was “inactive” each time. Also, the Potency entry in assay [10] and in assay [14] was “inactive” each time. The molecule was classed as inactive in assay [4], in assay [6], in [16] and in assay [17].
For `CCCCNc1ccccc1`, the Potency result in [1], in [2], in assay [3], in [15], in assay [8] and in assay [10] was “inactive” throughout. Further, the Potency result in assay [14] was “inactive”. Moreover, the molecule was called inactive in assay [6], in assay [7], in [16], in assay [9], in [11] and in assay [19]. Moreover, the outcome in assay [12] and in [17] was inactive.
